Data as given in PubChem BioAssay.
Several values for one entry are separate records, joined by “and”; a condition that tells them apart may be missing. Identical values can stand only once. Activity calls are given as the source filed them. Unless noted, no stated cut-off is given here; in the data, active means inhibition above about 80%; inactive means the rest.

Key:
[1] = LFS_MB_P medulloblastoma growth inhibition, cell-based, chromothripsis tumors, cisplatin or BGB combos (AID 1671449); settings: LFS_MB_P medulloblastoma cells;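 further: cells exposed for 96 hours; 0% = vehicle DMSO and 100% = killing by high DMSO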
[2] = HDN33 neuroblastoma growth inhibition, cell-based, chromothripsis tumors, cisplatin or BGB combos (AID 1671450); settings: HDN33 neuroblastoma cells, stronger effect = higher value;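 further: cells exposed to compound for four days; 0% = vehicle DMSO and 100% = cell killing by high DMSO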
[3] = ICB984 medulloblastoma cell growth inhibition, synergistic combos for chromothripsis tumors, cisplatin or BGB combos (AID 1671451; call rule not given here;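 further: cells exposed for 96 hours before readout; 0% = vehicle DMSO and 100% = killing by high DMSO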); settings: ICB984 medulloblastoma cells, drug combinations, stronger effect = higher value
[4] = LFS_MB_1R medulloblastoma cell growth inhibition, synergistic combos for chromothripsis tumors, cisplatin or BGB combos (AID 1671452); settings: LFS_MB_1R medulloblastoma cells, stronger effect = higher value;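 further: cells exposed for 96 hours before readout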
[5] = HTB85 osteosarcoma cell growth inhibition, synergistic combos for chromothripsis tumors, BGB or cisplatin IC20 combos (AID 1671453); settings: HTB85 osteosarcoma cells, drug combinations, stronger effect = higher value;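 further: cells exposed for 96 hours before readout; 0% = vehicle DMSO and 100% = high DMSO killing control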
[6] = CRL2098 osteosarcoma cell growth inhibition, synergistic combos for chromothripsis tumors, BGB or cisplatin IC20 combos (AID 1671454); settings: CRL2098 osteosarcoma cells, drug combinations, stronger effect = higher value;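 further: cells exposed for 96 h before readout; 0% = vehicle DMSO and 100% = killing by high DMSO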
[7] = HD-MB03 medulloblastoma cell growth inhibition, synergistic combos for chromothripsis tumors, BGB or cisplatin IC20 combos (AID 1671455; in the data active means inhibition above about 83%;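 further: 0% = vehicle DMSO and 100% = high DMSO as cytotoxic control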); settings: HD-MB03 medulloblastoma cells, stronger effect = higher value
[8] = UWB1.289 ovarian carcinoma cell growth inhibition, synergistic combos for chromothripsis tumors, BGB or cisplatin combos (AID 1671456); settings: UWB1.289 ovarian carcinoma cells, stronger effect = higher value;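 further: cells exposed to compound for four days; 0% = vehicle DMSO and 100% = killing by high DMSO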
[9] = LFS_MB_2R medulloblastoma cell growth inhibition, synergistic combos for chromothripsis tumors, cisplatin combos (AID 1671457); settings: LFS_MB_2R medulloblastoma cells, stronger effect = higher value;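 further: cells exposed to compound for four days before readout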
[10] = MDA-MB-436 breast carcinoma cell growth inhibition, synergistic combos for chromothripsis tumors, BGB or cisplatin combos (AID 1671458; call rule not given here;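 further: cells exposed for 96 hours; 0% = vehicle DMSO and 100% = killing by high DMSO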); settings: MDA-MB-436 breast carcinoma growth inhibition, drug combinations, stronger effect = higher value
[11] = UWB1.289_BRCA1 ovarian cancer growth, cell-based, BGB or cisplatin combinations (AID 1671459); settings: UWB1.289 BRCA1 ovarian carcinoma, drug combinations, stronger effect = higher value
[12] = human astrocyte viability loss, single and combined drugs, cytotoxicity control for chromothriptic childhood tumor combination screen, cell-based, BGB or cisplatin IC20 combos (AID 1671460); settings: Human astrocytes, drug combinations, stronger effect = higher value;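 further: cells exposed to compounds for 96 hours before viability readout; 0% = vehicle and 100% = killing control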
[13] = growth inhibition of BT084 medulloblastoma cells, cell-based, ICGC_MB145, cisplatin and BGB IC40 combos (AID 1671461); settings: drug combinations, stronger effect = higher value;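 further: cells exposed to drugs for 96 hours; 0% = vehicle DMSO and 100% = high DMSO full killing control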
[14] = growth inhibition of RCMB18 medulloblastoma cells, cell-based, cisplatin and BGB IC40 combos (AID 1671462); settings: stronger effect = higher value;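 further: cells exposed to compound for four days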
[15] = growth inhibition of CRL1545 osteosarcoma cells, cell-based, cisplatin and BGB IC20 combos (AID 1671464); settings: stronger effect = higher value;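 further: cells exposed to compound for 96 hours before readout; 0% = vehicle DMSO and 100% = high DMSO killing control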
[16] = at 0.5 µM, stronger effect = higher value
[17] = measured here: combination with BGB IC20, at 0.005 µM
[18] = measured here: combination with BGB IC40, at 0.005 µM
[19] = measured here: combination with BGB IC40, at 0.05 µM
[20] = measured here: combination with cisplatin, at 0.5 µM, stronger effect = higher value
[21] = measured here: combination with cisplatin, at 5 µM, stronger effect = higher value
[22] = measured here: with BGB IC20 combination, at 0.5 µM
[23] = measured here: with cisplatin IC20 combination, at 0.5 µM
[24] = measured here: 5 uM single agent, at 5 µM
[25] = measured here: combination with cisplatin, at 0.5 µM
[26] = measured here: combination with cisplatin, at 5 µM
[27] = measured here: with BGB IC20, at 0.5 µM
[28] = measured here: with BGB IC20, at 5 µM
[29] = measured here: with cisplatin IC20, at 0.5 µM
[30] = measured here: with cisplatin IC20, at 5 µM

CN(C)CCNC(=O)c1cccn2c(=O)c3cc4ccccc4cc3nc12
inhibition [1, 16]: -18% (inactive) and -22.8% (inactive) | inhibition [1, 17]: -22.4% and -7.9% | inhibition [1, 18]: -33.3% and -28% | inhibition [1, 19]: -30.9% and 0.948% | inhibition [1, 20]: -27.4% and -25.4% | inhibition [1, 21]: 25.9% and 73.9% | inhibition ([2]; BGB combo, at 5 µM): 58.1% and 71.8% | inhibition ([2]; at 0.5 µM): 4.02% (inactive) and 16.5% (inactive) | inhibition ([2]; cisplatin combo, at 5 µM): 63.6% and 83.1% | inhibition [2, 22]: -3.52% and 15.5% | inhibition [2, 23]: 5.98% and 5.66% | inhibition ([2]; single agent, at 5 µM): 67.9% and 86.2% | inhibition ([3]; BGB IC20 combo, at 0.005 µM): -2.65% and -7.73% | inhibition ([3]; BGB IC40 combo, at 0.005 µM): -19% and -46.8% | inhibition ([3]; BGB IC40 combo, at 0.05 µM): 29.2% and 25.5% | inhibition ([3]; at 0.5 µM): -22.7% (inactive) and -19.3% (inactive) | inhibition ([3]; cisplatin combo, at 0.05 µM): 25.8% and 22.5% | inhibition ([3]; cisplatin combo, at 0.5 µM): -35.6% and -11.2% | inhibition ([3]; cisplatin combo, at 5 µM): -26.2% and -47.1% | inhibition [3, 24]: -15.3% and -26.1% | inhibition ([4]; at 0.5 µM): -22.6% (inactive) and -0.28% (inactive) | inhibition [4, 19]: -22.9% and -35.5% | inhibition [4, 25]: -29.9% and 26.6% | inhibition [4, 26]: 66.5% and 90.2% | inhibition ([5]; at 0.5 µM): -6.94% (inactive) and -9.64% (inactive) | inhibition [5, 27]: 10% and -19.8% | inhibition [5, 28]: 24.9% and 50.6% | inhibition [5, 29]: -22.5% and -20.8% | inhibition [5, 30]: 24% and 36.1% | inhibition ([5]; single agent, at 5 µM): 45.2% and 66.6% | inhibition ([6]; at 0.5 µM): 2.28% (inactive) and -30.7% (inactive) | inhibition ([6]; measured here: combination with BGB at IC20, at 0.5 µM): -26.7% and 2.29% | inhibition ([6]; measured here: combination with cisplatin at IC20, at 0.5 µM): 7.69% and -23.9% | inhibition ([7]; at 0.5 µM): 0.57% (inactive) and 18.1% (inactive) | inhibition ([7]; measured here: combo with BGB at IC20, at 0.5 µM): 5% and 20.5% | inhibition ([7]; measured here: combo with cisplatin at IC20, at 0.5 µM): -3.84% and 18.8% | inhibition ([8]; at 0.5 µM): 10.9% (inactive) and 15.8% (inactive) | inhibition ([8]; measured here: inhibition with BGB combination, at 0.05 µM): -15.6% and -22% | inhibition ([8]; measured here: inhibition with cisplatin combination, at 0.05 µM): -3.25% and -14.4% | inhibition ([9]; at 0.5 µM): -28.9% (inactive) and -23.7% (inactive) | inhibition [9, 25]: -34.7% and -23.8% | inhibition [9, 26]: -8.3% and 23.4% | inhibition ([10]; at 0.5 µM): -19.8% (inactive) and -0.82% (inactive) | inhibition ([10]; measured here: BGB combination, at 0.5 µM): -29.6% and -21.4% | inhibition ([10]; measured here: BGB combination, at 5 µM): 5.41% and 28.4% | inhibition ([10]; measured here: cisplatin combination, at 0.5 µM): -39.6% and -3.6% | inhibition ([10]; measured here: cisplatin combination, at 5 µM): -6.72% and 54.3% | inhibition ([11]; BGB combination, concentration series, at 5 µM): 35.7% and 58.1% | inhibition ([11]; at 0.5 µM): 9.64% (inactive) and 20.1% (inactive) | inhibition ([11]; cisplatin combination, concentration series, at 5 µM): 60% and 77.2% | inhibition ([12]; at 0.5 µM): 16.8% (inactive) and 32.4% (inactive) | inhibition ([12]; measured here: combo with BGB IC20, at 0.5 µM): 18.7% and 31.3% | inhibition ([12]; measured here: combo with cisplatin IC20, at 0.5 µM): 0.257% and 17.6% | inhibition ([13]; at 0.5 µM): -10% (inactive) and -13.6% (inactive) | inhibition ([13]; cisplatin combination, at 0.5 µM): -8.31% and -7.28% | inhibition ([13]; cisplatin combination, at 5 µM): -110% and 45.2% | inhibition ([13]; measured here: BGB IC40 combination 0.05 uM, at 0.05 µM): -36.7% and -32.1% | inhibition ([13]; single agent, at 5 µM): -53.7% and -33.8% | inhibition ([14]; at 0.5 µM): -4.43% (inactive) and -8.03% (inactive) | inhibition ([14]; cisplatin combo, at 5 µM): 24.5% and 56.4% | inhibition ([14]; measured here: BGB IC40 combination, at 0.05 µM): -9.99% and -6.24% | inhibition [14, 25]: -30.6% and 30.2% | inhibition ([14]; single agent, at 5 µM): -2.75% and -32% | inhibition ([15]; at 0.5 µM): 6.65% (inactive) and -6.99% (inactive) | inhibition [15, 22]: 19.7% and -21.2% | inhibition [15, 23]: -1.47% and 0.101% | inhibition ([15]; single agent, at 0.05 µM): -9.51% and -11.2% | inhibition ([15]; single agent, at 5 µM): 37.2% and 93.5%

CCCCNNC(=O)c1ccc(Br)cc1
inhibition [1, 16]: -28.6% (inactive) and -13.6% (inactive) | inhibition [1, 17]: -3.01% and -23.3% | inhibition [1, 18]: -22.6% and -43.3% | inhibition [1, 19]: -0.924% and -28% | inhibition [1, 20]: -32% and -11.5% | inhibition [1, 21]: -36.2% and 31.8% | inhibition ([2]; BGB combo, at 5 µM): -6.55% and 1.44% | inhibition ([2]; at 0.5 µM): 0.02% (inactive) and -19.7% (inactive) | inhibition ([2]; cisplatin combo, at 5 µM): 13.1% and 50.6% | inhibition [2, 22]: 3.17% and -28.2% | inhibition [2, 23]: -1.75% and -2.85% | inhibition ([2]; single agent, at 5 µM): 4.48% and -2.92% | inhibition ([3]; BGB IC20 combo, at 0.005 µM): -0.717% and -27.2% | inhibition ([3]; BGB IC40 combo, at 0.005 µM): -41.6% and -37.1% | inhibition ([3]; BGB IC40 combo, at 0.05 µM): -16% and 7.68% | inhibition ([3]; at 0.5 µM): -18.8% (inactive) and -23.4% (inactive) | inhibition ([3]; cisplatin combo, at 0.05 µM): -20.6% and 3.05% | inhibition ([3]; cisplatin combo, at 0.5 µM): -33.8% and -35% | inhibition ([3]; cisplatin combo, at 5 µM): -37.9% and -23% | inhibition [3, 24]: -7.59% and -16.8% | inhibition ([4]; at 0.5 µM): -6.14% (inactive) and -24.9% (inactive) | inhibition [4, 19]: -4.43% and -39.3% | inhibition [4, 25]: 15.7% and -27.4% | inhibition [4, 26]: -45.3% and 33.7% | inhibition ([5]; at 0.5 µM): -6.38% (inactive) and -12% (inactive) | inhibition [5, 27]: -9.67% and -6.58% | inhibition [5, 28]: -16.5% and 39.7% | inhibition [5, 29]: -16.9% and -17.5% | inhibition [5, 30]: -4.96% and 37.1% | inhibition ([5]; single agent, at 5 µM): 0.402% and 2.14%
